An excerpt weighted towards active compounds, which were near 4.2% of everything screened.
E coli RNAP: inhibitors of Escherichia coli RNA polymerase. P0A8V2. E. coli RNA polymerase, fluorescence transcription assay. inhibition, %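 (tested at 10 µM)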. hit rate 0.2% among 62,000; in the data active = inhibition above about 20%;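 also: 0% = enzyme without compound and 100% = no enzyme blank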
Pyk2 oligo antag: blocks oligomerization of human Pyk2 in cells; Q293 cells, Pyk2 FERM NanoBiT luminescence; hits give low values; z-score (the deposit names both 25 µM and 10 µM); hit rate 0.83% among 99,000;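 active = Z-score of -3 or lower, scaled per plate to the spread of control and sample wells; inactive = z-score above -3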;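 also: negative z-score means lost luminescence so less FERM oligomerization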
Target sequence (Q14289 whole entry, looked up): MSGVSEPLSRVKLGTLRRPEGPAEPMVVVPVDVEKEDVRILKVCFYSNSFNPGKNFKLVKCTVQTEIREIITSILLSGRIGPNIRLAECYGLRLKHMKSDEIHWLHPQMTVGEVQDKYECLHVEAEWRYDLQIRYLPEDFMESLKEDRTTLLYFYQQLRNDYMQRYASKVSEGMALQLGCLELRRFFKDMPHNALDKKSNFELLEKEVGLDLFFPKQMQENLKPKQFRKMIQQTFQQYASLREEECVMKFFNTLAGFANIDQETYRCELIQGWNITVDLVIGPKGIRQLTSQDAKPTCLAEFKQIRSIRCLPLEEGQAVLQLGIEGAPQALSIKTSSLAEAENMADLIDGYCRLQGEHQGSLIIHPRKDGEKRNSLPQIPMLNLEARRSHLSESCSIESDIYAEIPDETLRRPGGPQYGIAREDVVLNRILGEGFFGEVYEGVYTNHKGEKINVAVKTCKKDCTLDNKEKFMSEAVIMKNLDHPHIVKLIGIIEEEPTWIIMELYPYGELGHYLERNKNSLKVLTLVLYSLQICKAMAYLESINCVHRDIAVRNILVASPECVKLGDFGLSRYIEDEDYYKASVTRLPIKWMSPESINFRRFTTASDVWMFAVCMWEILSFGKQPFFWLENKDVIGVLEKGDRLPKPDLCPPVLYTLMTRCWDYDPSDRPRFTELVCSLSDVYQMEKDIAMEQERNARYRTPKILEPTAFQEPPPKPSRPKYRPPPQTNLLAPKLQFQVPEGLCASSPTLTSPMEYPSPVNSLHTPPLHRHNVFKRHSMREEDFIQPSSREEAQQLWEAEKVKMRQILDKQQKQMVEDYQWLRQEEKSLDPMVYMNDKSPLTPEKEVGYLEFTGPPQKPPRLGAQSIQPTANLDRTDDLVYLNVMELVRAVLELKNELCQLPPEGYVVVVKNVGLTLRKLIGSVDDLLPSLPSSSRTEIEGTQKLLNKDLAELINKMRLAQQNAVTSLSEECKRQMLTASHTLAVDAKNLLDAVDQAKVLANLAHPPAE
Mac1 fbg enh: increases human CD11b/CD18 adhesion to fibrinogen | hit rate 0.07% among 93,000 | AID 1499 | activation, % at 10 µM | P05107+P11215 | K562 CD11b/CD18 adhesion to fibrinogen, ATPlite luminescence;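 active = 10 µM primary screen giving 50% or more activity, confirmed by 40% or more on retest at that dose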
Mac1 fbg inh: inhibitors of human CD11b/CD18 binding to fibrinogen; inhibition, % at 10 µM; AID 1497; P05107+P11215; K562 CD11b/CD18 adhesion to fibrinogen, ATPlite luminescence; Mn2+ added to activate the integrin; hit rate 0.54% among 93,000;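 active = primary inhibition of 50% or more at 10 µM, then 40% or more on retest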
Cav32 inh: blocks human Cav3.2 T-type calcium channel; B-score at 10 µM; hit rate 4% among 100,000; Cav3.2-expressing cells, Fluo-4 calcium fluorescence FDSS; hits give low values; O95180;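 active = single-dose well whose peak fluorescence ratio is a statistical outlier from its plate by either plate-standardised score or position-corrected B-score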
* = called active by the depositor.

Nc1nonc1C(=O)NCCNCc1cc(Br)ccc1OCc1ccccc1F was read as E coli RNAP 8, Pyk2 oligo antag 0.69, Mac1 fbg enh 2, Mac1 fbg inh -11 and Cav32 inh -6.9*.
For CCCC[C@@H]1CNC(=S)N1CCCC the results were Cav32 inh 0.9.
Screening CC(Oc1ccccc1)C(=O)Nc1cccc(-c2nc3ccccc3[nH]2)c1 (configuration not stated) returned Pyk2 oligo antag -1.1, Mac1 fbg enh -4, Mac1 fbg inh 8 and Cav32 inh -4.6*.
For Cn1c(COc2ccccc2)nnc1SCc1nc2ccccc2[nH]1 the results were E coli RNAP 8, Pyk2 oligo antag 0.3, Mac1 fbg enh -4, Mac1 fbg inh -14 and Cav32 inh 0.18.
For Cc1nnc(SCCC(=O)Nc2nc(-c3ccccc3)ns2)s1 the results were E coli RNAP 0, Pyk2 oligo antag -0.15, Mac1 fbg enh -1, Mac1 fbg inh 49 and Cav32 inh -5*.
Cc1ccccc1C(=O)NNC(=S)NC(=O)c1ccc(Cl)cc1Cl was read as Pyk2 oligo antag 0.89, Mac1 fbg enh -3, Mac1 fbg inh 8 and Cav32 inh -4*.
Screening O=C(c1ccccc1)n1nc(-c2ccccc2)nc1NCc1ccco1 returned E coli RNAP 10, Mac1 fbg enh 3 and Mac1 fbg inh -11.
Screening Cc1nc2cc(N3CCN(C)CC3)c(NC(=O)Cc3ccccc3)cc2c(=O)n1Cc1ccccc1 returned E coli RNAP 4, Pyk2 oligo antag -1.5, Mac1 fbg enh 2, Mac1 fbg inh 21 and Cav32 inh -7.3*.
Screening Cc1c(C(=O)N/N=C/C(C)C)[nH]c2c([N+](=O)[O-])cccc12 returned Mac1 fbg enh 72 and Mac1 fbg inh -6.
For Cc1ccc(-c2ccc(/C=N/N3C(=O)C4C5C=CC(C6CC56)C4C3=O)o2)c([N+](=O)[O-])c1 (configuration not stated) the results were Pyk2 oligo antag -0.51, Mac1 fbg enh 0, Mac1 fbg inh -2 and Cav32 inh -5.1*.
CC1CCC(NC(=O)CN2C(=O)C3CCCN3c3ncc(Cl)cc32)CC1 (configuration not stated) was read as E coli RNAP 0, Mac1 fbg enh 76, Mac1 fbg inh 2 and Cav32 inh -6.5*.
Screening C/C(=N\NC(=O)C1CCCN(S(=O)(=O)c2ccccc2)C1)c1ccncc1 (configuration not stated) returned Pyk2 oligo antag -0.35, Mac1 fbg enh -1, Mac1 fbg inh -31 and Cav32 inh 4.1*.
`Oc1c(Cl)cc(Cl)cc1C=Nc1ccc(Br)cc1` gave Pyk2 oligo antag -0.4 and Cav32 inh -7.6*.
COc1ccc2c3c(cccc13)N(C)N=C2C was read as Pyk2 oligo antag -0.38, Mac1 fbg enh 14 and Mac1 fbg inh -29.
`Cc1ccc(S(=O)(=O)N2CCOCC2)cc1C(=O)OCC(=O)N1c2ccccc2NC(=O)C1(C)C` gave Mac1 fbg enh -2, Mac1 fbg inh -2 and Cav32 inh 0.73.
For CCOc1cc(CNC(C)C)c(Cl)cc1OCC(=O)NCCc1ccccc1 the results were Pyk2 oligo antag 0.04, Mac1 fbg enh -3, Mac1 fbg inh 7 and Cav32 inh 2.1.
C/C=C/C=C/C(=O)N1CC[C@]23c4ccccc4N[C@H]4N(C)c5cccc6c5[C@]42CCN([C@H]6C2OC2(C)C)[C@H]13 (some centres not stated) was read as Cav32 inh -4.5*.
`O=C(CSc1nccn1Cc1ccccc1)Nc1nccs1` gave E coli RNAP 8, Pyk2 oligo antag 0.23, Mac1 fbg enh 9, Mac1 fbg inh -22 and Cav32 inh -0.62.
CCOc1ccc(S(=O)(=O)Nc2nc3ccccc3nc2Nc2ccc(N3CCOCC3)cc2)cc1 was read as Mac1 fbg enh 8 and Mac1 fbg inh 68.
For Cc1cc(C)cc(N(CC(=O)NC2CCCCC2)C(=O)CCC(=O)Nc2cc(C)ccn2)c1 the results were E coli RNAP -3, Pyk2 oligo antag 1.7, Mac1 fbg enh 2 and Mac1 fbg inh 12.
Screening CCOC(=O)C1=C(C)N=C2SC(C(=O)OC)=CC(=O)N2C1c1cc(OC)c(OC)c(OC)c1 (configuration not stated) returned Mac1 fbg enh 32 and Mac1 fbg inh 0.
For Cc1ccnc(NC(=O)CCC(=O)N(CC(=O)NC2CCCCC2)c2cccc(C)c2C)c1 the results were E coli RNAP -9, Pyk2 oligo antag -1.6, Mac1 fbg enh -2, Mac1 fbg inh -6 and Cav32 inh -6.4*.
For CC1c2[nH]c3ccccc3c2CCN1C(=O)Nc1ccccc1 (configuration not stated) the results were Pyk2 oligo antag -1.4 and Cav32 inh -12*.
`CCNc1nc(NC(C)C)nc(N(C#N)CCOc2ccccc2)n1` gave Pyk2 oligo antag -2.1, Mac1 fbg enh -3, Mac1 fbg inh 29 and Cav32 inh -5*.
Cc1ccc(NC(=O)Cc2ccc3c(c2)CCCC3)cc1C was read as Pyk2 oligo antag -0.7, Mac1 fbg enh 7, Mac1 fbg inh 2 and Cav32 inh -2.1.
`CC1=C(C(=O)Nc2ccccc2)C(c2sccc2C)n2nnnc2N1` (configuration not stated) gave Mac1 fbg enh -2, Mac1 fbg inh -38 and Cav32 inh -1.5.
`COCC(C)OC(=O)C(C#N)c1nc2ccccc2nc1N1CCN(Cc2ccccc2)CC1` (configuration not stated) gave E coli RNAP 1, Pyk2 oligo antag -1.3, Mac1 fbg enh -2, Mac1 fbg inh 2 and Cav32 inh -6.1*.
`CN(c1ccc(C(=O)N2CCOCC2)cc1[N+](=O)[O-])C1CCCCC1` gave Pyk2 oligo antag -0.37, Mac1 fbg enh -3, Mac1 fbg inh 6 and Cav32 inh -1.4.
`CC(C)(C)NC(=O)CSC(=Nc1ccc(F)cc1)NC#N` gave Pyk2 oligo antag 1.4 and Cav32 inh 0.27.
C/C(CC(=O)Nc1ccccc1[N+](=O)[O-])=N\NC(=O)COc1ccccc1C was read as Pyk2 oligo antag -0.29, Mac1 fbg enh 3, Mac1 fbg inh -12 and Cav32 inh 0.19.
C=CCOC(=O)C(C#N)c1nc2ccccc2nc1N1CCN(c2ccccc2OC)CC1 (configuration not stated) was read as E coli RNAP 10, Pyk2 oligo antag -1.1, Mac1 fbg enh 0, Mac1 fbg inh -18 and Cav32 inh -9.2*.
`O=C(c1cc2ccccc2oc1=O)N1CCN(Cc2ccc3c(c2)OCO3)CC1` gave E coli RNAP 5, Pyk2 oligo antag 0.26, Mac1 fbg enh 4 and Mac1 fbg inh -4.
COc1ccc(/C=C/C(=O)NCC(=O)N/N=C/c2cc(Br)ccc2OCc2ccccc2)cc1 was read as Pyk2 oligo antag 0.29, Mac1 fbg enh 0, Mac1 fbg inh 5 and Cav32 inh -3.3.
Screening O=C(Nc1nc2ccc(Cl)cc2s1)c1ccc(Br)o1 returned E coli RNAP 0, Pyk2 oligo antag -1.7, Mac1 fbg enh 4, Mac1 fbg inh 8 and Cav32 inh -3.6*.
For CCCCCCc1cc2cc(S(=O)(=O)c3ccc(Cl)cc3)c(=O)oc2cc1O the results were Cav32 inh -0.21.
